# Source: PubChem BioAssay (Tox21)
# Results filed as inconclusive are left out. Calls of active or inactive are those of the source. Calls come from the whole dose curve.
# Experiment: qHTS assay to identify small molecule agonists of H2AX - cell viability counter screen (AID 1224847); note: top concentration of the series differs between compounds; nearly all actives have a fitted effect of over 30% in size
# Settings: CHO-K1 viability, CellTiter-Glo luminescence, 3 h; series mostly up to 154 µM
# Description: National Center for Advancing Translational Sciences [NCATS]
# NIH Chemical Genomics Center [NCGC]
# U.S. Environmental Protection Agency [EPA]
# National Institutes of Environmental Health Sciences [NIEHS]
# National Toxicology Program [NTP]
# U.S. Food and Drug Administration [FDA]
# HTRF phospho-H2AX (Ser139) assay (Cisbio Bioassays, US) enables the quantitative detection of the histone variant H2AX when phosphorylated on serine 139. When double-stranded DNA breaks, either by ionizing radiation or endogenous physiological processes, H2AX becomes phosphorylated at Ser139. This phospho-Ser139 serves as a sensitive biomarker for the detection of such breaks, localizing the site of DNA repair. So, HTRF phospho-H2AX Ser139 is a pertinent assay to study genome stability, the cell cycle, DNA repair, and it serves as a biomarker for cancer, and to understand aging. Wild type CHO-K1 cells were used to identify the inducers of Phospho-H2AX Ser 139 from the Tox21 compound collections. Also cytotoxicity of the Tox21 10K compound library against the CHO-K1 cell line was tested by measuring the cell viability using CellTiter-Glo assay (Promega, Madison, WI).
# Tox21 Assay Protocol Summary:
# The CHO-K1 cells suspended in culture medium containing 10% FBS were dispensed at 1000 cells/ 3 ul/well in 1536-well white wall/solid bottom plates (Greiner Bio-One North America, NC) using a Multidrop Combi (Thermo Fisher Scientific Inc., Waltham, MA). After the assay plates were incubated at 37C overnight, 23 nl of compounds at 15 concentrations (from 5-48 columns) or positive control (from 1 to 4 columns) were transferred to the assay plates using a Pintool station (Wako, San Diego, CA) into each well resulting in a final DMSO concentration of 0.76%. After 3hr incubation at 37C, 3 uL/well CellTiter-Glo luminescent cell viability reagent (Promega Corporation, Madison, WI) was added using a Flying Reagent Dispenser (FRD) (Aurora Discovery, CA). After incubation at room temperature for 30 min, the luminescence intensity was read using a ViewLux plate reader (PerkinElmer, Waltham, MA).
# % is set by controls: 0 for no effect and ±100 for the full control effect.
Compound,outcome,"activity change, negative = cytotoxicity"
CO[Si](CCCn1c(=O)n(CCC[Si](OC)(OC)OC)c(=O)n(CCC[Si](OC)(OC)OC)c1=O)(OC)OC,inactive,
O=C(Cl)c1ccccc1[N+](=O)[O-],inactive,
Cc1ccc(C)c([N+](=O)[O-])c1,inactive,
CCCSSCCC,inactive,
CC(O)COC(C)(C)C (stereo not given),inactive,
[O]=[Mo](=[O])=[O],,-2.98% [at 31.6 µM] (inactive)
Cn1c(=O)c2c(ncn2CCO)n(C)c1=O,inactive,
CCC(=O)Oc1ccc2c(c1)CC[C@@H]1[C@@H]2CC[C@@]2(C)[C@H]1C[C@@H](OC(=O)CC)[C@@H]2OC(=O)CC,inactive,
O=C1CCC(=O)N1Cl,inactive,
CC/C(C)=N\O[Si](C)(O/N=C(\C)CC)O/N=C(\C)CC,inactive,
CC(C)=CCC/C(C)=C/COC=O,inactive,
OCC(O)CN1CCN(c2ccccc2)CC1 (stereo not given),inactive,
CCCCCCCCCOC(=O)CCCCC(=O)OCCCCCCC,inactive,
CCCCCCCCCCCCCBr,inactive,
CCOCCOCC,inactive,
Cn1nnc2c(C(N)=O)ncn2c1=O,inactive,
C#CCN[C@@H]1CCc2ccccc21,inactive,
CC(C)(CO)C(O)C(=O)NCCCO (stereo not given),inactive,
CC(=O)OCC(=O)Nc1cc(C#N)cc(NC(=O)COC(C)=O)c1Cl,inactive,
COP(=O)(O)OP(=O)(O)OC,inactive,

Compound,outcome,"activity change, negative = cytotoxicity"
Cc1c(N)cccc1Cl,inactive,
CC1(C)Oc2ccc(C#N)cc2[C@@H](N2CCCC2=O)[C@@H]1O,inactive,
Cc1ccc(C(C)NC(=O)[C@@H](NC(=O)OC(C)C)C(C)C)cc1 (stereo not given in full),inactive,
O=C(CCCl)NCCc1ccccc1,inactive,
C=C(C)c1cccc(C(C)(C)N=C=O)c1,inactive,
C=CC(=O)CCCCC,inactive,
CCO,inactive,
C=CCN1C[C@H](C(=O)N(CCCN(C)C)C(=O)NCC)C[C@@H]2c3cccc4[nH]cc(c34)C[C@H]21,inactive,
C=CCCCC,inactive,
N[C@@H](Cc1ccc(O)cc1)C(=O)O,,5.12% [at 14 µM] (inactive)
CC(=O)O[C@@H]1CC2CCC1(C)C2(C)C (stereo not given in full),inactive,
C/C=C(\C)C(C)=O,inactive,
OCC1CCC(CO)CC1 (stereo not given),inactive,
CC(C)c1ccc(C=O)cc1,inactive,
CC1CC(=O)CC(C)(C)C1 (stereo not given),inactive,
CC(C)CO,inactive,
CC(C)C[C@@H]1[C@H](c2ccccc2)OC(=O)N1CCCN1CCCCCC1,inactive,
CC(=O)CCC1=C(C)CCCC1(C)C,inactive,
OCCN1CCOCC1,inactive,
O=C(O)CSCC(=O)NC1CCSC1=O (stereo not given),inactive,
